Test results as given in PubChem BioAssay AID1259415 (National Center for Advancing Translational Sciences (NCATS), 2018).
About 18,000 (4.4%) of roughly 410,000 compounds were called active. Inconclusive results (about 7%) are left out. Cut-off read from the data, not from the text of the source: active = activity change below about -60%; inconclusive = no clear call, values can overlap the other calls; inactive = above about -39%. Shown is part of a subset that was picked to be rich in actives.

Assay: qHTS Assay for inhibitors of the human cytomegalovirus (HCMV)
Details: HFF cells, HCMV-luciferase reporter, 72 h; at 57.5 µM; stronger effect = lower value
Procedure, shortened: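 Luciferase read-out from HCMV-luciferase-infected HFFs (MOI 1 PFU/cell) 72 h post infection at 37C; compounds added after 16 h cell attachment; activity normalized between buffer-only basal and Salinomycin (10uM) inhibitor controls.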
% is set by controls: 0 for no effect and ±100 for the full control effect.

| Structure (SMILES) | activity change, negative = inhibition |
| --- | --- |
| COc1ccc(Nc2ncc(C(=O)Nc3cc(C)ccc3OC)c3ccccc23)cc1 | -108% (active) |
| Cc1c(NC(=O)C(C)Oc2cccc(Cl)c2)c(=O)n(-c2ccccc2)n1C (configuration not stated) | -25% (inactive) |
| O=C(Nc1nc2c(s1)CCCC2)c1ccccc1F | -68.5% (active) |
| N#CC(C#N)=CN=c1ccn(Cc2ccc(Cl)cc2Cl)cc1 | -94.3% (active) |
| CCOc1cc(N2CCOCC2)c(OCC)cc1NC(=O)C1=NN(c2cccc(C)c2)C(=O)CC1 | -25.4% (inactive) |
| COc1cc(C(=O)Nc2cc(C(F)(F)F)ccc2-n2cncn2)cc(OC)c1OC | -20% (inactive) |
| O=C(NCc1ccccc1)c1ccc(S(=O)(=O)Nc2cccc(C(F)(F)F)c2)cc1 | -62% (active) |
| CSc1nc(N(C)NC(=O)c2cccc(C)c2)c2ccccc2n1 | -87.3% (active) |
| Cn1c(SCc2c(F)cccc2Cl)nnc1-c1cnccn1 | -2.73% (inactive) |
| C[C@H]1Cn2cnc(C(=O)N[C@H](C)c3ccccc3)c2C(=O)N1 | -3.07% (inactive) |
| CCOc1ccccc1C(=O)Nc1ccc2c(c1)N(C)C(=O)c1ccccc1S2 | 5.48% (inactive) |
| COc1ccccc1N1CC(C(=O)Nc2nnc(SCC(=O)NC(C)C)s2)CC1=O (configuration not stated) | 45.2% (inactive) |
| Cn1c(=O)c2c(SCC(=O)NCC3CCCO3)nc(-c3ccccc3F)nc2n(C)c1=O (configuration not stated) | -4.16% (inactive) |
| Cc1ccc(-n2nc(C)c(C(=O)O)c2-n2cccc2)cc1 | 3.17% (inactive) |
| Fc1ccc(-c2nc(Nc3cccc(Cl)c3)nc3c2COc2ccccc2-3)cc1 | -30.5% (inactive) |
| CCCCNC(=O)C1CCCN(c2nnc(C)c3c(C)n(-c4ccc(Cl)cc4)nc23)C1 (configuration not stated) | -6.23% (inactive) |
| CCc1cccc(C)c1Nc1c(-c2ccc(N(C)C)cc2)nc2ncccn12 | -14.5% (inactive) |
| CCOc1cc(-c2nnc(SCC(=O)NC3CCCC3)nc2-c2ccc(OC)c(OCC)c2)ccc1OC | 24.6% (inactive) |
| O=C(NC1CCN(Cc2ccccc2)CC1)c1ccc(Cn2c(=O)c3ccccc3n(Cc3cccc(F)c3)c2=O)cc1 | -15.8% (inactive) |
| O=C(c1cccc(Br)c1)N1CCN(Cc2cc(=O)n3nc(-c4ccccc4)sc3n2)CC1 | -19.8% (inactive) |
| O=C(CCN1CCCCC1)N=Nc1c(O)[nH]c2ccccc12 | 8% (inactive) |
| O=C(CNCc1ccc(Cl)cc1)Nc1cccc(C(=O)O)c1 | -4.42% (inactive) |
| O=C(Nc1ccccc1C(=O)N1CCOCC1)c1ccc(Cl)cc1 | 8.32% (inactive) |

| Structure (SMILES) | activity change, negative = inhibition |
| --- | --- |
| Cc1ccn(-c2cccc(-n3ccc(C)n3)n2)n1 | 65.3% (inactive) |
| CC(C)CC(NC(=O)C1CCCN1C(=O)[C@@H](C)NC(=O)OCc1ccccc1)C(=O)NCC(N)=O (some centres not stated) | -24.5% (inactive) |
| Fc1ccccc1/C=N/Nc1cc(N2CCCCC2)ncn1 | 76.3% (inactive) |
| CC(=O)Nc1cccc(-c2ccnc3c2CC(C)(C(=O)NCc2ccccc2)O3)c1 (configuration not stated) | -79.4% (active) |
| COc1ccc(-n2c(SC)nc3sc4c(c3c2=O)CCN(C(C)=O)C4)cc1 | 24.9% (inactive) |
| CC1CCCCC1NC(=O)COC(=O)Cc1ccc(Cl)cc1 (configuration not stated) | 26.8% (inactive) |
| Cc1ccc(CSc2nc3ccsc3c(=O)n2CCC(C)C)cc1 | -15.8% (inactive) |
| Cn1nc(-c2ccccc2)c2cc([N+](=O)[O-])ccc21 | -91.8% (active) |
| COC(=O)CCNc1ccc2c(c1)OCCO2 | -79.1% (active) |
| O=C(C1CCN(Cc2ccc(Cl)cc2)CC1)N1CCN(Cc2ccc3c(c2)OCO3)CC1 | -63% (active) |
| Cc1ccc(N(CC(=O)NCC(C)c2ccccc2)S(=O)(=O)N(C)C)cc1 (configuration not stated) | -6.91% (inactive) |
| CCCNC(=O)c1ccc(Cn2c(SCC(N)=O)nc3ccccc3c2=O)cc1 | 4.58% (inactive) |
| CCOc1ccccc1NC(=O)CSc1ncc(S(=O)(=O)c2ccc(C(C)(C)C)cc2)c(=O)[nH]1 | -2.52% (inactive) |
| COc1cc(-c2noc(-c3ccc(N4CCCC4)c([N+](=O)[O-])c3)n2)cc(OC)c1OC | -6.79% (inactive) |
| COc1cccc(OCCn2c(-c3ccc(Br)cc3)nc3ccccc3c2=O)c1 | 43% (inactive) |
| COc1ccc(CCNC(=O)c2ccc3c(c2)nc(C)n3-c2ccc(Br)cc2)cc1OC | -16.1% (inactive) |
| O=C(c1ccc2c(c1)OCO2)N1CCNc2ccccc2C1 | -3.54% (inactive) |
| CCN1C(=O)c2ccccc2Sc2ccc(NC(=O)Cc3ccc(OC)cc3)cc21 | 11.2% (inactive) |
| Cc1ccc(S(=O)(=O)NC2CCCCCC2)cc1C(N)=O | -23.9% (inactive) |
| COC(=O)N(NC(=O)C(O)(C(C)C)C(C)C)c1ccccc1 | 2.98% (inactive) |
| COc1ccc(-c2cc(C(=O)N3CCN(c4ccc(F)cc4)CC3)no2)cc1 | -76% (active) |
| COc1ccc(C)cc1NC(=O)COCc1cc(-c2cccs2)on1 | -10.8% (inactive) |
| Cc1ccc(N(CC(=O)NCC2CCCO2)C(=O)CNS(=O)(=O)c2ccc(Cl)cc2)cc1 (configuration not stated) | 43.5% (inactive) |

| Structure (SMILES) | activity change, negative = inhibition |
| --- | --- |
| COC(=O)c1ccc(C)c(NC(=O)Cn2c(C)csc2=O)c1 | 0.424% (inactive) |
| CCCCCCNCCn1cnc2c(N)ncnc21 | -40% (inactive) |
| CCC(C)NCC(=O)Nc1ccc([N+](=O)[O-])cc1C(=O)Nc1ccccc1F (configuration not stated) | 20.4% (inactive) |
| O=[N+]([O-])c1cc([N+](=O)[O-])c2cccnc2c1O | -19.7% (inactive) |
| C#CCCCc1nc2ccccc2c(=O)n1N | 56.9% (inactive) |
| COc1ccc(NC(=O)Cn2c(=O)n(Cc3ccc(C(=O)NCc4ccccc4Cl)cc3)c(=O)c3ccccc32)cc1 | -25.8% (inactive) |
| CCc1ccccc1NC(=O)CN(C)C(=O)COc1ccc(C)nc1[N+](=O)[O-] | -24.2% (inactive) |
| CC1=C(C(=O)N(C)C)CC(CC(=O)NCCc2ccccn2)C(=O)N1CCC1=CCCCC1 (configuration not stated) | 8.56% (inactive) |
| Cc1ccc(C(=O)Nc2ccc(OCc3cc(=O)n4c(C)csc4n3)cc2)cc1 | 13.5% (inactive) |
| O=C(NCc1ccccc1)C1=C[C@H](C2CC2)C[C@H](OCc2ccc(CO)cc2)O1 | 7.43% (inactive) |
| COn1c(-c2ccc(Cl)cc2Cl)nc2ncccc21 | -63.6% (active) |
| CCOC(=O)c1ccc(NC(=O)c2ncn(-c3ccccc3)n2)cc1 | 43.5% (inactive) |
| COc1ccc(Cc2nnnn2CC(=O)O)cc1 | -17% (inactive) |
| CCOC(=O)c1ccc(CN(Cc2ccccc2)S(=O)(=O)c2ccc(Cl)cc2)cc1 | -6.46% (inactive) |
| CCc1ccc(C(=O)NNC(=O)C2CCN(c3ncnc4sc(C)c(C)c34)CC2)cc1 | -65.2% (active) |
| COc1cccc(/C=C/c2ccc3ccccc3n2)c1OC(C)=O | -95.1% (active) |
| CCn1c2ccccc2c2cc(NC(=O)COc3ccc(C)cc3C)ccc21 | -8.23% (inactive) |
| Cn1c(=O)c2c(nc(NCc3ccccc3)n2CC(N)=O)n(C)c1=O | -13.4% (inactive) |
| CCOC(=O)c1c(NC(C)=O)c2c3c(sc2n1Cc1c(C)cc(C)cc1C)CCCC3 | -73.8% (active) |
| COc1ccc(-n2ccn(CC(=O)Nc3ccc(C)c(C)c3)c(=O)c2=O)cc1OC | -20.8% (inactive) |
| CCN1CCN(C(=O)CN(C)S(=O)(=O)c2ccc3ccccc3c2)CC1 | -9.61% (inactive) |
| Cn1cnc2c1c(=O)n(Cc1ccccc1C#N)c(=O)n2C | -66.7% (active) |
| CCCOC1CCCN(C(=O)c2cc(COc3cncc(Cl)c3)on2)C1 (configuration not stated) | 45.7% (inactive) |

| Structure (SMILES) | activity change, negative = inhibition |
| --- | --- |
| CCCCOc1ccc(NC(=O)c2cc3c(n(-c4ccc(Cl)cc4)c2=O)CCCC3=O)cc1 | 14.9% (inactive) |
| CCOc1ccccc1NC(=O)Cn1c(=O)n(Cc2ccccc2)c(=O)c2c(C)c(C(=O)N(C)C)sc21 | -19.6% (inactive) |
| COc1ccc(Cn2ccnc2SCC(=O)NCc2ccco2)cc1 | -17.3% (inactive) |
| CCC(=O)c1ccc(OCC(O)CN2C(=O)NC(C)(C)C2=O)cc1 (configuration not stated) | -18.3% (inactive) |
| Cc1cc(C)cc(-n2ccnc2SCC(=O)Nc2nc3ccccc3s2)c1 | -5.53% (inactive) |
| CCOc1ccccc1CNC(=O)c1cnc2c(-c3ccc(OCC)c(OCC)c3)c(C)nn2c1C | -3.31% (inactive) |
| Cc1cccc(C)c1NC(=O)CNC(=O)c1ccc(N2CCOCC2)c([N+](=O)[O-])c1 | 25.4% (inactive) |
| COc1ccc(C(=O)Oc2ccc(-c3nnco3)cc2)cc1S(=O)(=O)N1CCOCC1 | -83.8% (active) |
| CC(=O)Nc1ccccc1OC(=O)N1CCOCC1 | -15.8% (inactive) |
| O=C(CCS(=O)(=O)c1ccccc1)N(Cc1cccnc1)c1nc2c(F)cccc2s1 | 112% (inactive) |
| O=C1CCCc2cc(S(=O)(=O)N3CCCC(C(=O)NCc4ccccc4)C3)ccc2N1 (configuration not stated) | -3.71% (inactive) |
| O=C(CN1C(=O)COc2ccc(S(=O)(=O)N3CCOCC3)cc21)N1CCN(c2cccc(Cl)c2)CC1 | -4.92% (inactive) |
| COC(=O)C(C)N(C#N)c1nc(C)nc(C)n1 (configuration not stated) | -110% (active) |
| COc1ccc2cc(CNc3ccc(OC)c(OC)c3)c(=O)n(CC(=O)Nc3ccccc3F)c2c1 | 9.9% (inactive) |
| CC(C)(C)c1nnc2sc(SCC(O)=C(C#N)c3nc4ccccc4[nH]3)nn2c1=O | -4.66% (inactive) |
| CCCNC(=O)C1(C)CCN(Cc2ccc(Cl)c(Cl)c2)C1 (configuration not stated) | -29% (inactive) |
| O=C(CN1c2ccccc2S(=O)(=O)c2ccccc21)Nc1cccc(C(F)(F)F)c1 | 14.4% (inactive) |
| Cc1ccc(C)c(N2CCN(S(=O)(=O)c3c(C)[nH]c(C)c3C(=O)N3CCCC3)CC2)c1 | -31.6% (inactive) |
| CC1(C(=O)OCC(=O)Nc2ncc(Cl)cc2Cl)CC1(Cl)Cl (configuration not stated) | -27.2% (inactive) |
| COc1cccc(-n2c(SCC(=O)c3c[nH]c4ccccc34)nc3ccccc3c2=O)c1 | -93.8% (active) |
| Cc1cc(NC(=O)COC(=O)COc2ccc(Cl)cc2C)c([N+](=O)[O-])cc1C | 26.5% (inactive) |
| COc1ccc(Nc2ncnc3ccc(Br)cc23)c(OC)c1 | -98.7% (active) |
| CCS(=O)(=O)N1CCC(N2CCN(c3ccccc3)CC2)CC1 | 12.5% (inactive) |
